Values joined by “and” are separate entries in the source; they are usually repeats but may differ in a detail not shown here. Equal entries are not always repeated. Records with an inconclusive call do not appear. Active and inactive are the calls of the source. Unless noted, the call rests on the fitted dose curve; in most records, active means well fitted curve in the direction sought with a large enough effect; inconclusive means small, poorly fitted or top-dose-only effect, or another doubt; inactive means no such curve, though single readings can be large; an effect the other way counts as inactive or inconclusive.
Key:
[1] = biological target: Cellular tumor antigen p53 (Homo sapiens) (UniProt P04637); assay: Primary qHTS for small molecule compounds that upregulate eGFP-tagged delta133p53alpha (in N-terminal) cells. (AID 2060322); settings: NCI-H358 eGFP-delta133p53alpha fluorescence, 24 h; activation: active compounds read high;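 further: series mostly up to about 56 µM; 0% = DMSO vehicle and 100% = reference activator; nearly all actives have a fitted effect of over 75% in size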
Outline: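 NCI-H358 cells pre-induced 24 h with 10 ng/ml doxycycline to express N-terminal eGFP-delta133p53alpha, then dosed 24 h at 37C without doxycycline; fixed, Hoechst-stained, GFP intensity by laser scanning cytometry, normalized to DMSO (0%) and 57.5 uM 5-azacytidine (100%).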

[2] = biological target: Cellular tumor antigen p53 (Homo sapiens) (UniProt P04637); assay: Primary qHTS for small molecule compounds that upregulate eGFP-tagged delta133p53alpha (in C-terminal) cells. (AID 2060324);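 further: 0% = DMSO wells and 100% = 57.5 µM 5-azacytidine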
Outline: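 In this qHTS, GFP-tagged delta133p53alpha levels are measured in fixed NCI-H358 cells after 24 h compound exposure at 37 °C. The cells are pre-induced with 100 ng/ml doxycycline, and signal is normalized to DMSO-treated wells as 0%.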

[3] = biological target: Aldehyde dehydrogenase, mitochondrial (Homo sapiens) (UniProt P05091); assay: qHTS for Inhibitors of the Aldehyde Dehydrogenase Family (ALDH2) Validation screens (AID 2061302; active means well fitted inhibition curve with a large enough effect; title and protocol of this record describe different tests;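 further: plate controls were DMSO vehicle for no effect and maximal DPI positive control response for full effect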)
[4] = BET inhibitor-based combinations targeting novel dependencies in MECOM-rearranged (r) AML: HNT-34 cell line (AID 2202234); further: nearly all actives have a fitted effect of over 35% in size; further: potency means the concentration at half of the fitted maximal effect
Outline: (§1)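 Cells at 500/well were exposed for 48 hr to MIPE v5.0 drugs as 11-point dose curves. Viability was read by CellTiter-Glo luminescence and normalized to DMSO and empty-well controls. Activity was expressed as AUC and per-cell-line Z-AUC.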

[5] = BET inhibitor-based combinations targeting novel dependencies in MECOM-rearranged (r) AML: UCSD-AML1 cell line (AID 2202235);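 further: series mostly up to about 46 µM; plate controls were DMSO vehicle wells for no effect and blank wells for full effect; nearly all actives have a fitted effect of over 40% in size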
Outline: as §1

[6] = BET inhibitor-based combinations targeting novel dependencies in MECOM-rearranged (r) AML: AML-191 cell line (AID 2202236; further: nearly all actives have a fitted effect of over 35% in size; further: potency means the concentration at half of the fitted maximal effect)
Outline: (§2)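 AML cell lines seeded at 500 cells/well, treated with 11-point dose curves for 48 h. Viability by CellTiter-Glo luminescence, normalised to DMSO and empty wells; activity expressed as AUC and per-cell-line Z-transformed AUC.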

[7] = BET inhibitor-based combinations targeting novel dependencies in MECOM-rearranged (r) AML: SET-2 cell line (AID 2202231); settings: SET-2 AML cells viability, CellTiter-Glo luminescence, 48 h; viability: active compounds read low, series mostly up to about 46 µM;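 further: plate controls were DMSO treated cells for no effect and wells without cells for full effect; nearly all actives have a fitted effect of over 35% in size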
Outline: as §2

[8] = BET inhibitor-based combinations targeting novel dependencies in MECOM-rearranged (r) AML: OCI-AML3 cell line (AID 2202232); settings: Potency: OCI-AML3 viability; further: nearly all actives have a fitted effect of over 35% in size; further: potency means the concentration at half of the fitted maximal effect
Outline: as §2

[9] = BET inhibitor-based combinations targeting novel dependencies in MECOM-rearranged (r) AML: MV-4-11 cell line (AID 2202233); further: nearly all actives have a fitted effect of over 45% in size; further: potency means the concentration at half of the fitted maximal effect
Outline: as §1

[10] = BET inhibitor-based combinations targeting novel dependencies in MECOM-rearranged (r) AML: AML-194 cell line (AID 2202237;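 further: plate controls were vehicle wells for no effect and wells without cells for full effect; nearly all actives have a fitted effect of over 40% in size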)
Outline: as §2

[11] = qHTS for Inhibitors of the Aldehyde Dehydrogenase Family (ALDH1A2, ALDH1A3, ALDH2, ALDH3A1) (AID 2061307); further: on the % scale 0 is the no-effect control and ±100 the full control effect; nearly all actives have a fitted effect of over 50% in size
[12] = biological target: Aldehyde dehydrogenase 1A1 (Homo sapiens) (UniProt P00352); assay: qHTS for Inhibitors of the Aldehyde Dehydrogenase Family (ALDH1A1) Confirmatory screens (AID 2061316); further: potency means the concentration at half of the fitted maximal effect; nearly all actives have a fitted effect of over 65% in size
[13] = biological target: Retinaldehyde dehydrogenase 3 (Homo sapiens) (UniProt P47895); assay: qHTS for Inhibitors of the Aldehyde Dehydrogenase Family (ALDH1A3) Validation screen (AID 2061312); further: on the % scale 0 is the no-effect control and ±100 the full control effect; nearly all actives have a fitted effect of over 45% in size
[14] = biological target: Aldehyde dehydrogenase, mitochondrial (Homo sapiens) (UniProt P05091); assay: qHTS for Inhibitors of the Aldehyde Dehydrogenase Family (ALDH2) Confirmatory screens (AID 2061303; active means well fitted inhibition curve with a large enough effect; title and protocol of this record describe different tests; further: on the % scale 0 is the no-effect control and ±100 the full control effect; nearly all actives have a fitted effect of over 45% in size)
[15] = biological target: Retinaldehyde dehydrogenase 3 (Homo sapiens) (UniProt P47895); assay: qHTS for Inhibitors of the Aldehyde Dehydrogenase Family (ALDH1A3) Confirmatory screens (AID 2061311); further: potency means the concentration at half of the fitted maximal effect; nearly all actives have a fitted effect of over 60% in size
[16] = biological target: Retinal dehydrogenase 2 (Homo sapiens) (UniProt O94788); assay: qHTS for Inhibitors of the Aldehyde Dehydrogenase Family (ALDH1A2) Confirmation screens (AID 2061314); further: potency means the concentration at half of the fitted maximal effect; nearly all actives have a fitted effect of over 65% in size
[17] = biological target: Aldehyde dehydrogenase, mitochondrial (Homo sapiens) (UniProt P05091); assay: qHTS for Inhibitors of the Aldehyde Dehydrogenase Family (ALDH2) Primary screen (AID 2061308);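 further: plate controls were vehicle for no effect and reference inhibitor for full effect; nearly all actives have a fitted effect of over 55% in size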
[18] = biological target: Retinaldehyde dehydrogenase 3 (Homo sapiens) (UniProt P47895); assay: qHTS for Inhibitors of the Aldehyde Dehydrogenase Family (ALDH1A3) Primary screen (AID 2061315);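 further: plate controls were DMSO vehicle for no effect and reference inhibitor for full effect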

Cellular tumor antigen p53 (Homo sapiens), sequence (P04637 whole entry, looked up): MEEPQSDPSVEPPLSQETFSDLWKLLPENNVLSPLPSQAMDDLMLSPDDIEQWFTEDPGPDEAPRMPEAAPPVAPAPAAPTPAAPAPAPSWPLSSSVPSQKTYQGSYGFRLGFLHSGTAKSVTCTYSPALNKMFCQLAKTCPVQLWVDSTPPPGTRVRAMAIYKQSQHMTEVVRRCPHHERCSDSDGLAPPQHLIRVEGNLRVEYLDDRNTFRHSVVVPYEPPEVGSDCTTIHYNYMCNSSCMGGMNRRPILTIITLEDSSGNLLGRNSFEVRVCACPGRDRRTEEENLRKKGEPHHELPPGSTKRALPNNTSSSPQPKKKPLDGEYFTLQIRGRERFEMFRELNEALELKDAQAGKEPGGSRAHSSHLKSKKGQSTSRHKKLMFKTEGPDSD

Cc1c(OCC(F)(F)F)ccnc1CS(=O)c1nc2ccccc2[nH]1 (configuration not stated)
inactive: activation [1] 8.47% and 28.3% | Potency [2] | Potency [3] | Potency [4] | Potency [5] | Potency [6]

CCN(CC)CCn1c(=O)c(Cc2ccc(OC)cc2)nc2ccccc21
inactive: activation [1] 3.86% and 2.44% | Potency [2] | Potency [3] | viability [7] 107% | Potency [8] | Potency [9] | Potency [5] | Potency [6] | Potency [10]

O=C(O)Cc1ccc(O)c(O)c1
active: Potency [12] 14.2 µM
inactive: activation [1] 10.9% | Potency [2] | Potency [11]

CC1(C)NC(=O)N(c2ccc([N+](=O)[O-])c(C(F)(F)F)c2)C1=O
inactive: activation [1] -8.47% and -2.88% and -17.8% | Potency [2] | Potency [13] | Potency [8] | Potency [9] | Potency [5] | Potency [6] | Potency [10]

c1ccc(CN2CCC3(CCCc4ccccc43)CC2)cc1
inactive: activation [1] -56.7% | Potency [3]

COC1=C(OC)C(=O)c2ccccc2C1=O
inactive: activation [1] -31% | Potency [3] | Potency [14] | Potency [11]
active: Potency [15] 0.712 µM | Potency [16] 2.52 µM

CNCCCC12CCC(c3ccccc31)c1ccccc12
active: Potency [8] 18.6 µM | Potency [9] 29.5 µM | Potency [4] 23.5 µM | Potency [6] 23.5 µM
inactive: activation [1] -7.08% and 22.3% and 47.4% | Potency [3] | Potency [17] | Potency [13] | Potency [18]

COc1cc2ncnc(Nc3cccc(Cl)c3)c2cc1OC
active: Potency [9] 8.33 µM | Potency [4] 13.2 µM
inactive: activation [1] 23.2% and -41% | Potency [3] | Potency [17] | Potency [13] | Potency [18]

O=C1NC(=O)C(c2ccccc2[N+](=O)[O-])=C1Nc1ccc(O)c(Cl)c1
inactive: activation [1] -20.1% and -30.9% | Potency [2]
active: Potency [9] 20.9 µM

O=C1Cc2c([nH]c3ccc(Br)cc23)-c2ccccc2N1
inactive: activation [1] -51% | Potency [3]

O=C(O)C1=CCCNC1
inactive: activation [1] -16.6% | Potency [3] | Potency [13]

CN(C)C(N)=NCCC[C@H](N)C(=O)O
inactive: activation [1] -10.9% | Potency [3] | Potency [13]

CCOC(=O)CSc1nc2c(sc3ccccc32)c(=O)n1CCCN1CCCC1
inactive: activation [1] 2.86% | Potency [3] | Potency [17] | Potency [13] | Potency [18]

— PubChem BioAssay (NCATS)
